Tested on: RARb:RXRa (NR concentration 270 nM, RXRa partner concentration 90 nM)
Experiment: PBM binding z-score (relative to random genomic background probes); higher = stronger binding; sequences stand for … in GC…GCGATTGACAGCGTAGAATGAAGG
How it was run: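 Ligand-free nuclear receptor dimers were applied to custom Agilent 4×180K protein-binding microarrays whose double-stranded probes carried direct-repeat seeds, single-nucleotide variants, half-site ablations and random human genomic background sequences in 34-nt variable regions. Incubation lasted 1 h. Binding z-scores were computed against the random background probes from regression-normalized fluorescence.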

Sequence	PBM binding z-score
CGTACAGGGTCAGCTAGGCCAGAGTAGGGACGGC	4.16
ACCGAAAGGTCGAGGTGAGTATAGAGAAAGGGAA	4.17
AATATTAGTTGACTTAGGGCAACCGATACGACGC	0.721
ACTAGCAGGCCAAGGGTCACTCCAGATTAGTCCG	3.42
ATCTCTAGGTAACAAAGTTCAGTGAATGCCGAAC	2.4
TCTAGCAGGCCAGAGGGTCACTTAAGAGGTACGG	2.19
TCTTGTAGATCATTAGAGGTTAAGAAAGTGCGCT	1.01
GCTAGTAGTTGAAAGGGCAACCGAATGATTCTCG	1.88
GCTCGGAGGACAAGGGCAGAGCTTTGTCCGTAGA	1.4
AGAATGAGGTTAAGATCATGGAAACAGAATACAT	1.68
AGTAGCAGGCCAAGTTTGGGTCACTCAAACAAAG	1.72
TCGAGTAGGTTACCAATGGGGCATTAAGCTTTCT	0.864
CCAACTAGGTCACGAAAGGTCAAAGTCGAATGAC	5.63
AGAATGAGGTTACCAAAGATCAGGGAAACGCTTG	2.03
ATCGAAAGGACGTGAGGTGAGTATACAGAAAGGC	1.09
TCTAGTTGGACACGGAGGTCACACACGACGGGTA	3.45
CTACCAAGGTGAACAAGGTCATTGATTACTATTC	3.53
CGAACTAGGTCATTGACAGGACAGTGAGTAGTAA	3.6
TCTTGTAGATCAACAGGAGGTTATGAAAGATCGA	0.283
ACTTACGGGTCATCGAGGTTATAGCACGCGTATA	4.11

Sequence	PBM binding z-score
GCTATCAGTTGAAAGGGCAACCGAATGATTCTCG	2.07
CGAACGAGGGCATGAGTTGATAGCGAATGCCGAT	1.97
TAGCCTAGGTCATGCGGGCCAGAATAGTGTCGGC	3.83
GCTAGTTGGTCAGTAAAAGGTCACAAACCGGTCG	3.91
CCTAGTTGGTCAAGGGCACACACGCTATAGGTAC	1.98
ACAGACGGGTGAGTGAAGGTAACTCAGCTGGACG	0.0932
CCTATTAGTTGACCATAAGGGCAACCTAAGCTCG	1.57
GGAACGAGGGCAAGTTGATACCAGAGTTTGATGG	2.45
CCTTACAGGTCACTCCAGGTTATAGCATCGGAGT	4.61
TTACCAAGGTGAAGGTTGTTGATCCCTCTGTAGA	1.58
TCAGATAGGTAAACAGGTGAAAGTCCGTAAGTTA	0.891
AGAATGAGGTTGAGATCAGGGAAACAGAATACAT	0.263
TCTCGGAGGACACGAAGGTCACAGCTTTCCAGAG	3.97
TCTCGGAGGACACGAAGGTCAGATCTTTCCAGAG	3.35
AGAACGAGGGCACGCGGAGTTGATAGCAGAGTAG	2.64
CCTCAGAGGACAGAAGGTCAGAGCTGTCCGCTTT	3.41
TCTCGGAGGACACGAAGGTTAGAGCTTTCCAGAG	1.88
CGTTCAAGGTCAGAGAGGTCAGTGAATGCCGAGT	5.45
CTTGCTAGGTCATGGTCAGCTAATCTACAGTATG	3.66
CCTTACGGGTCTCGAGGTTATAGCACGACGAGCG	0.666
